TGFb SMAD3 inh: TGF-b pathway inhibition; 1.2% of 410,000 active; Potency, µM (series often up to 46.1 µM), for the others: at the highest dose activity, negative = inhibition, hits mostly inhibitors; HepG2 CAGA-GFP TGF-b/SMAD3 reporter, GFP fluorescence, 18 h; TGF-beta stimulated, 500 pg/mL final; further: potency means the concentration at half of the fitted maximal effect; on the % scale 0 is the no-effect control and ±100 the full control effect; nearly all actives have a fitted effect of over 65% in size
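Smad-responsive CAGA-GFP expression was quantified in HEPG2 cells exposed to compounds and 500 pg/mL final TGF-beta for 18 h at 37 degrees C; unstimulated wells defined full inhibition.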
HT1080NT lethal: kills 2HG-producing HT-1080-NT fibrosarcoma cells; AID 686970; 1.6% of 360,000 active; HT-1080-NT fibrosarcoma viability, CellTiter-Glo ATP luminescence, 48 h; Potency, µM (doses to about 46.1 µM), for the others: top-dose activity, negative = less viability, usual class: cytotoxic;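 further: NT is the 2HG producing partner of a matched IDH1 knockdown line; potency means the concentration at half of the fitted maximal effect; 0% = DMSO-treated cells and -100% = media-only wells without cells; nearly all actives have a fitted effect of over 55% in size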
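Toxicity toward the 2HG-producing NT line was scored as %Activity, normalised to DMSO and no-cell wells, from CellTiter-Glo luminescence after 48 hours' treatment.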
HepG2 viability: HepG2 cytotoxicity, counter-screen for TGF-b inhibitors | AID 588856 | 0.76% of 410,000 active | Potency, µM (top dose mostly 46.1 µM), for the others: top-dose activity change, negative = cytotoxicity, usual class: cytotoxic | HepG2 CAGA-GFP viability, ATP luminescence, 18 h; further: potency means the concentration at half of the fitted maximal effect
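HepG2 CAGA-GFP cells (1000/well, DMEM with 1% FBS) received compound, then TGF-beta at 500 pg/mL final, and were incubated 18 hours at 37 degrees C. Viability was read by CellTiter-Glo luminescence. Media-only wells were set as complete cell-killing and DMSO as no toxicity.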
HT1080 IDH1KD tx: kills HT-1080 cells with IDH1 knockdown. HT-1080 IDH1 knockdown viability, ATP luminescence, 48 h. Potency, µM (series often up to 46.1 µM), for inactives: top-dose activity, negative = toxicity, hits mostly cytotoxic. 2% of 360,000 active. AID 686971;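 further: potency means the concentration at half of the fitted maximal effect; 0% = DMSO wells and -100% = cell-free medium wells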
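Cytotoxicity counter-line: IDH1KD HT-1080, 48 h, CellTiter-Glo. Curves classed by r2, magnitude and activity.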
IL1B secr inh: inhibitors of inflammasome signaling (IL-1 beta secretion). THP-1 LPS/ATP IL-1B secretion, AlphaLISA, 16 h; active compounds read low. activity change, % at 57.5 µM. 4.7% of 360,000 active. AID 743279; in the data active means activity change below about -50%; inconclusive means mostly about -30% to -49%; further: on the % scale 0 is the no-effect control and ±100 the full control effect
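Secreted IL-1B measured by AlphaLISA bead assay after 16 h compound exposure of THP-1 cells; compounds (final up to 57.5 uM) added 1 h before LPS (250 ng/mL) and ATP (1.25 mM) stimulation; lower signal means less secretion.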
Giardia killer: Giardia lamblia killing; Giardia lamblia trophozoite viability; activity change, % at 7.66 µM, hits read low; 0.15% of 340,000 active; in the data active means activity change below about -80%; inconclusive means between about -30% and that limit;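 further: parasites exposed to compound for two days anaerobically before the ATP read; on the % scale 0 is the no-effect control and ±100 the full control effect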
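Media and compound were dispensed first, then trophozoites at 100 cells/well; plates sat 48 hrs at 37 deg C without oxygen before ATP luminescence reagent was added and read after 15-30 min at room temperature.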
Starred values were filed as active, the others as inactive; ? = inconclusive; / = no result given; [ ] = another dose, or the depositor's remark. Only some compounds are listed: those with a hit (about 6.5% of all), similar ones and a draw of the others. Unless noted, the call rests on the fitted dose curve; in most records, active means well fitted curve in the direction sought with a large enough effect; inconclusive means small, poorly fitted or top-dose-only effect, or another doubt; inactive means no such curve, though single readings can be large; an effect the other way counts as inactive or inconclusive.

SMILES | TGFb SMAD3 inh | HT1080NT lethal | HepG2 viability | HT1080 IDH1KD tx | IL1B secr inh | Giardia killer
CC1CCN(CC(=O)Nc2cccc(C(=O)Nc3cccc(C(F)(F)F)c3)c2)CC1 | ? | 16µM* | -56% | 23µM* | -75* | -8
COc1ccc(Nc2cc(C)nc3c(C)cccc23)cc1OC | -9% | -22% | -18% | ? | ? | -2
CCOC(=O)NC(=O)/C(C#N)=C/c1ccc(N(C)C)cc1 | 0% | 23% | -25% | 16% | / | -8
CCOC(=O)c1[nH]c2ccc(OC)cc2c1NC(=O)NC(C)C | -2% | 22% | 3% | 12% | -4 | -8
CC(C)c1cccc(-c2ccc3c(c2)S(=O)(=O)c2cccc(C(=O)O)c2C3=O)c1 | 8% | 4% | 1% | 3% | 4 | 4
Fc1ccc(COc2ccc(Br)cc2CNCC2CCCO2)cc1 (stereo not drawn) | -17% | ? | -16% | ? | -74* | -22
CCOc1ccc(Br)cc1/C=N/NC(=O)c1ccncc1 | -1% | -1% | -15% | -1% | 40 | 6
CCOP(=O)(OCC)C(C)(C)NC(=O)Nc1ccc(Cl)c(Cl)c1 | -17% | -11% | -2% | -14% | -67* | -6
Cc1ccc(NC(=O)c2ccc(Cl)c(N3C(=O)C=CC3=O)c2)cc1 | ? | ? | -100% | ? | -56* | 4
COc1ccc(-c2nc3sc(CCNC(=O)c4ccc(Br)o4)c(C)n3n2)cc1 | ? | / | -43% | / | / | /
Cc1ccc(S(=O)(=O)N2CC3(O)CN(C(=O)OC(C)C)N(C(=O)OC(C)C)CC3(OC(=O)NCc3ccco3)C2)cc1 (stereo not drawn) | -9% | 4% | -4% | 3% | -56* | /
CC1CCCC(NC(=O)CSc2ncnc3ccccc23)C1C (stereo not drawn) | -11% | -6% | -19% | -3% | -14 | 15
Cc1cc(S(=O)(=O)Nc2ccc(C(=O)NCC(c3ccco3)N3CCCCC3)cc2)ccc1F (stereo not drawn) | 0% | 0% | -24% | 1% | -12 | -13
Cc1nc(Cl)sc1C(=O)Nc1ccc(C(C)(C)C)cc1 | -1% | 3% | -23% | -14% | -91* | 1
Cc1ccc(-c2nc(NCc3ccco3)c3ccccc3n2)cc1 | ? | ? | -49% | -15% | 5 | 0
CC(C)NC(=O)c1cc(C2CCCCN2S(=O)(=O)c2cccs2)on1 (stereo not drawn) | 9% | 2% | 7% | 3% | 15 | /
Cc1nn(C)c2c1c(C(F)(F)F)cc(=O)n2C(C)C(=O)NCc1ccccc1 (stereo not drawn) | -5% | / | -1% | / | / | /
O=S(=O)(c1ccc2[nH]c3c(c2c1)CCCCC3)N1CCN(c2ccccc2)CC1 | ? | / | 2% | / | / | /
Cc1ccccc1Cn1c(CN2CCC(C(=O)NCCN(C)C)CC2)cc2ccccc21 | 13µM* | / | 10µM* | / | / | /
O=C(/C=C/c1ccc([N+](=O)[O-])s1)N1CCCCC1 | 13µM* | ? | 11µM* | 23µM* | -90* | -82*
C=CCNc1nc2cc(-c3ccccc3C)sc2c(=O)n1C | 4% | 15µM* | -34% | 9.2µM* | 58 | /
N#C/C(=C\c1cccc(NC(=O)c2ccccc2Cl)c1)C(=O)NCCc1ccccc1 | ? | ? | 11µM* | ? | -101* | 13
COc1ccc(Cc2nnc(NC(=O)Nc3ccccc3F)s2)cc1OC | ? | -29% | 13% | ? | 67 | ?
O=C1/C(=C/c2cccnc2)SC(=S)N1C1CCS(=O)(=O)C1 (stereo not drawn) | -10% | -24% | -33% | 18µM* | -93* | 0
O=C(N/N=C/c1cccnc1)c1ccccc1OCc1ccc(Br)cc1 | 2% | -5% | -33% | ? | 1 | -9
SMILES | TGFb SMAD3 inh | HT1080NT lethal | HepG2 viability | HT1080 IDH1KD tx | IL1B secr inh | Giardia killer
CCOc1ccc(N(Cc2ccc(C(=O)O)cc2)S(=O)(=O)c2ccc(C)cc2)cc1 | ? | ? | -1% | 7.3µM* | 7 | 13
COc1ccc(Cc2[nH]n3c(=O)cc(C(C)C)nc3c2-c2ccccc2)cc1 | ? | ? | 11µM* | ? | 73 | -5
CN(C)c1ccc(C=C2c3ccccc3-c3ccccc32)cc1 | -3% | / | -8% | / | / | /
Cc1ccc(NC(=O)CCNS(=O)(=O)c2ccccc2)c(C(=O)c2ccccc2)c1 | -12% | 0% | -1% | -2% | -8 | 2
Cc1cc(C)c(NC(=O)c2sc3nc(C)cc(C)c3c2NC(=O)c2ccccc2)c(C)c1 | 0% | / | -11% | / | / | /
Cc1ccccc1N(CC(=O)N/N=C/c1ccccc1Cl)C(=O)c1ccccc1 | 10% | -3% | -10% | 11% | 2 | -18
COC(=O)/C=C/C(=O)Nc1ccc(O)c(Cl)c1 | ? | -24% | 6% | -19% | -99* | 10
COc1ccc(OCCCn2c(CCNC(=O)C3CCCCC3)nc3ccccc32)cc1 | 10µM* | / | -17% | / | / | -7
O=C(/C=C/Sc1ccccc1)c1ccc(Cl)cc1 | 8.9µM* | ? | 11µM* | 7.9µM* | -99* | -4
COc1ccc(CC(=O)OCn2nnc3ccccc3c2=O)cc1OC | -3% | 4% | 10% | 7% | 6 | 15
CCOC(=O)C1=C(c2ccccc2)NC(N)=NC1c1ccc(OCc2ccc(C(=O)OC)cc2)cc1 (stereo not drawn) | ? | 23µM* | -53% | 21µM* | -67* | -2
C[n+]1ccnc2cc(Cl)ccc21 | 1.1µM* | / | 1.4µM* | / | / | /
Cc1cc(NCCCN(C)C)n2nc(-c3cccs3)cc2n1 | -13% | -4% | 8% | 1%[9.24 µM] | -109* | 5
CC(=O)Nc1ccc(-c2nc3cc(Cl)ccc3o2)cc1 | 11µM* | 8% | -38% | 18% | -25 | -21
Cc1ccc(C(=O)NCCn2c(N)c(C#N)c3nc4ccccc4nc32)cc1 | -1% | 7% | 1% | 25% | -1 | -18
O=C(CCCCCN1C(=O)c2cccc3cccc(c23)C1=O)NCc1cccnc1 | -2% | 2.9µM* | 32% | 2.3µM* | / | -8
COc1ccc(C(=O)Nc2ccc(NC(=O)c3cccc(OC)c3)cn2)cc1 | ? | 21µM* | -23% | ? | 17 | -1
c1ccc(-c2nnc(OCc3cccnc3)c3ccccc23)cc1 | ? | -24% | -31% | -13% | -28 | 40
